HP1b chromo inh: blocks HP1-beta chromodomain binding to methylated histone tails | hit rate 0.56% among 390,000 | P83916 | AlphaScreen HP1-beta / biotin-H3K9me3 peptide binding | Potency, µM (titrated, usually from 114 µM), for the others: at the highest dose activity change, negative = inhibition, most hits filed as inhibitors; also: nearly all actives have a fitted effect of over 70% in size
Target sequence (P83916 whole entry, looked up): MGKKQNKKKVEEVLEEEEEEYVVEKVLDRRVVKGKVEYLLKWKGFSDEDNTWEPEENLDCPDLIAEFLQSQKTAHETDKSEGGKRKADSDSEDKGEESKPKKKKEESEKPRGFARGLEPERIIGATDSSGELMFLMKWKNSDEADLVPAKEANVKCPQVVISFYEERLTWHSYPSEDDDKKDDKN
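Compound inhibition of the preformed complex between 50 nM HP1-beta and 50 nM biotinylated H3K9me3 peptide was read by AlphaScreen. Buffer was PBS pH 7.4 with 0.01% Tween-20. Incubations ran 30 min at room temperature, with 10 ug/mL donor/acceptor beads.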
JMJD2A Tudor: JMJD2A Tudor domain (human) inhibition | Potency, µM (top dose mostly 114 µM), inactives show top-dose activity change, negative = inhibition, actives largely listed as inhibitors | hit rate 4.4% among 390,000 | O75164 | AlphaScreen JMJD2A-Tudor / H3K4me3 peptide binding; also: % is scaled to controls: 0 for no effect and ±100 for the full control effect; nearly all actives have a fitted effect of over 50% in size
Sfp inh: inhibitors of Bacillus subtilis Sfp phosphopantetheinyl transferase. hit rate 3.5% among 310,000. Biochemical Sfp PPTase activity, qHTS. Potency, µM, for the others: largest response in the series, negative = inhibition, most hits filed as inhibitors. Q9F4F7;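 also: the enzyme is Sfp with the accession as filed and its product quenches rhodamine fluorescence; 0% = enzyme reaction without inhibitor and -100% = no enzyme wells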
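After 15 min at room temperature with compound, 15 nM Sfp received 5 uM rhodamine-CoA plus 12.5 uM BHQ-2-ybbR (50 mM Hepes pH 7.6, 10 mM MgCl2). Rate came from the fluorescence difference over 30 min, ex 525/em 598 nm.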
BAZ2B inh: blocks human BAZ2B; AlphaScreen BAZ2B-H3K14Ac peptide displacement; Potency, µM (titrated, usually from 114 µM), inactives show at the highest dose activity change, negative = inhibition, usual class: inhibitors; hit rate 4.4% among 360,000; AID 504333; also: % is scaled to controls: 0 for no effect and ±100 for the full control effect; nearly all actives have a fitted effect of over 60% in size
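BAZ2B 50 nM plus b-H3(5-23)K14Ac 50 nM, PBS pH 7.4/0.01% Tween-20, 30 min RT; compound added (max 110 uM), 30 min RT; streptavidin donor/Ni-chelate acceptor beads 10 ug/mL final, 20 min dark; AlphaScreen read.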
G9a inh: blocks human histone lysine methyltransferase G9a; AID 504332; Potency, µM (doses to about 102 µM), for inactives: at the top dose activity, negative = inhibition, actives largely listed as inhibitors; G9a H3K9 monomethylation, AlphaScreen, 2 h; hit rate 8.8% among 350,000; Q96KQ7; also: % is scaled to controls: 0 for no effect and ±100 for the full control effect; nearly all actives have a fitted effect of over 75% in size
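Compounds were preincubated with 20 nM G9a for 15 min, after which biotinylated H3K9 peptide (500 nM) and SAM (20 uM) started a 2 h room-temperature reaction. Monomethylated product was quantified by antibody-based AlphaScreen chemiluminescence.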
TDP1 inh: TDP1 (human) enzyme inhibition; Potency, µM (series often up to 130 µM), for inactives: at the top dose activity change, negative = inhibition, actives largely listed as inhibitors; recombinant TDP1, AlphaScreen DNA substrate cleavage; hit rate 0.28% among 350,000; Q9NUW8; also: % is scaled to controls: 0 for no effect and ±100 for the full control effect; nearly all actives have a fitted effect of over 40% in size
Target sequence (Q9NUW8 whole entry, looked up): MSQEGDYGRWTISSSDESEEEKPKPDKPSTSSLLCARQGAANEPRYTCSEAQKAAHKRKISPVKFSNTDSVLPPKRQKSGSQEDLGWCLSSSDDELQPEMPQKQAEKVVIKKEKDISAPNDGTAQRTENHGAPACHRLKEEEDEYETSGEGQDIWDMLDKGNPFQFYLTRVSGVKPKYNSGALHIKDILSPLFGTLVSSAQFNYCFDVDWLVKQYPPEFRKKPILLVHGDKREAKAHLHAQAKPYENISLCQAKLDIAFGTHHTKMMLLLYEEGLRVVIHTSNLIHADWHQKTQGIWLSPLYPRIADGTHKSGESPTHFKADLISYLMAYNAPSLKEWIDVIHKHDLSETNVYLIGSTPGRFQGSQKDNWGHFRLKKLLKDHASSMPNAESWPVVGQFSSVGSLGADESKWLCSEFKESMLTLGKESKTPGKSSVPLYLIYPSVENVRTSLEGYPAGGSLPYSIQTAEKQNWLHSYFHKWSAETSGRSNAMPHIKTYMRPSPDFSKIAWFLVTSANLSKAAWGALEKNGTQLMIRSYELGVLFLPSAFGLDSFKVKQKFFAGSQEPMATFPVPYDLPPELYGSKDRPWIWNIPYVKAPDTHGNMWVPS
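Enzyme-compound mixtures sat 15 min at room temperature, followed by a 5 min reaction with 15 nM final substrate and 10 min with AlphaScreen beads. Recombinant human Tdp1 was used at 1 nM final.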
Starred values were filed as active, the others as inactive; ? = inconclusive; . = no result shown; [ ] = dose if it differs, or a comment. A selection: hits, their analogues and other compounds. The true share with any hit is near 12%. Calls follow the shape of the dose curve; as a rule, active = well fitted curve in the direction sought with a large enough effect; inconclusive = small, poorly fitted or top-dose-only effect, or another doubt; inactive = no such curve, though single readings can be large; an effect the other way counts as inactive or inconclusive. Potency is read from the fitted curve at half-maximal effect.

SMILES | HP1b chromo inh | JMJD2A Tudor | Sfp inh | BAZ2B inh | G9a inh | TDP1 inh
COc1ccc(CN(C)CC(=O)NC(C)c2ccccc2)c(OC)c1 (stereo unspecified) | ? | 1.78µM* | -20.6% | 56.2µM* | ? | 0.0%
CC(=O)Nc1ccc(S(=O)(=O)Nc2cc(Cl)ccc2N2CCOCC2)cc1 | 7.5% | -24.7% | . | . | . | 0.2%
COc1ccccc1NC(=O)CSc1nnc(Cc2ccccc2)o1 | 6.8% | -19.7% | 8.5% | 2.1% | 14.1µM* | -1.0%
O=C(NNC(=O)C12CC3CC(CC(Cl)(C3)C1)C2)c1ccncc1 | 16.6% | -1.4% | . | -2.8% | -27.2% | -21.3%
Cc1cc(C)c2ccc(/C=N/O)nc2c1O | 32.3% | -18.6% | 9.7% | -7.5% | -6.2% | .
Cc1nn(C(=O)c2ccco2)c(C)c1Br | 41.3% | 0.0% | 9.7% | 9.5% | 20.4% | 2.3%
Cc1ccc(C(C)C)c(OCC(O)CN2CCOCC2)c1 (stereo unspecified) | 37.2% | -9.2% | -12.6% | 14.6% | 2.3% | 6.2%
CC1=NN(c2ccccc2)C(=O)/C1=C\c1cc(C)n(C)c1C | -16.9% | -23.8% | -4.0% | ? | ? | 1.2%
CCC(CO)Oc1cc(NCc2cccc(O)c2)c2ncn(C(C)C)c2c1 (stereo unspecified) | 9.9% | -26.2% | . | . | . | 2.3%
Cc1sc(N)nc1C12CC3CC(CC(C3)C1)C2 | ? | -25.5% | -12.3% | ? | 44.7µM* | 3.0%
COc1ccc(CNC(=O)CCSCc2ccccc2C)cc1 | 40.3% | -8.7% | -19.6% | -26.8% | 20.1% | 1.2%
CC[C@@H]1/C=C(\C)C[C@H](C)C[C@H](OC)[C@H]2O[C@@](O)(C(=O)C(=O)N3CCCC[C@H]3C(=O)O[C@H](/C(C)=C/[C@@H]3CC[C@H](Cl)[C@H](OC)C3)[C@H](C)[C@@H](O)CC1=O)[C@H](C)C[C@@H]2OC | . | . | 12.1% | . | -15.9%[12.7 µM] | .
CCOC(=O)CCCNC(=O)c1cncc(O)c1 | 31.6% | -17.5% | 16.5% | ? | 56.2µM* | 4.7%
O=C(CC(=O)Nc1ccccc1)Nc1ccccc1 | -2.2% | -10.7% | . | . | . | .
COc1cc(-c2nc3cnccn3c2Nc2c(C)cccc2C)ccc1O | 25.4% | -5.2% | -18.1% | 3.4% | -4.9%[2.33 µM] | -0.5%
CCC1=C2CC[C@H]3C(=O)NC(=O)[C@H]3[C@H]2[C@@]2(Cc3ccccc3)C(=NCC3CC3)OC(=O)N2C1=O | . | . | 3.8% | . | . | 7.5%
O=C(COC(=O)c1cc(F)cc(F)c1)Nc1cccnc1Cl | 38.2% | -3.8% | -5.7% | 8.4% | -0.1% | 8.1%
COc1cc(C(=O)NCc2ccc3[nH]c(C)cc3c2)cc(OC)c1OC | 29.0% | -8.7% | 10.4% | -37.2% | ? | 4.7%
CCOC(=O)c1ccc(NC(=O)CCN2C(=O)C3CC=CCC3C2=O)cc1 (stereo unspecified) | 32.8% | -6.2% | . | -10.0% | -4.8%[0.501 µM] | 4.1%
COc1cccc(NC(=O)CN(C)C(=O)CC(C)c2ccccc2)c1 (stereo unspecified) | 31.5% | -13.7% | 19.2% | -10.4% | 6.5% | -0.3%
CC(C)Cn1c(-c2ccncc2)n[nH]c1=S | 25.1% | 20µM* | ? | ? | 7.08µM* | .
Cc1ccc(S(=O)(=O)c2nc(-c3ccc(F)cc3)oc2SCC(=O)NCC2CCCO2)cc1 (stereo unspecified) | 23.5% | -9.6% | -14.8% | 4.6% | ? | 2.7%
Cn1cccc1CC(=O)NNC(=S)NC(=O)c1ccccc1Br | -4.9% | -22.2% | 27.0% | 0.5% | 17.8µM* | 7.1%
Cc1c(C(=O)N(C)c2cccc(C(F)(F)F)c2)sc2nc3n(c(=O)c12)CCCCC3 | 82.9% | ? | . | 31.6µM* | 14.1µM* | 5.2%
Cc1cc(NC(=S)Nc2ccc(C)c(Cl)c2)n[nH]1 | -14.0% | ? | ? | ? | 1.26µM* | -1.8%
SMILES | HP1b chromo inh | JMJD2A Tudor | Sfp inh | BAZ2B inh | G9a inh | TDP1 inh
C/C=C/C=C\C(=O)Nc1cccc(C2=NOC3(C2)C[C@@H](C(N)=O)N(C(=O)/C(C)=C/C)C3)c1 (stereo partly specified) | -25.1% | ? | 25.1µM* | -7.6% | -5.9%[12.7 µM] | 4.7%
COc1cccc(NC(=O)CSc2ccc3nnc(-c4ccncc4)n3n2)c1 | 48.9% | -10.6% | 0.2% | -30.7% | 50.1µM* | 9.2%
Cc1ccc(NC(=S)NC(=O)C2CC2)c(C)c1 | 56.0% | -2.8% | 17.5% | -14.2% | -19.0% | 0.5%
COc1ccc(C(=O)N/C(=C\c2cn(C)c3ccccc23)C(=O)NCCN2CCOCC2)cc1OC | 42.8% | 21.0% | -21.5% | ? | 50.1µM* | 0.9%
COc1cccc(S(=O)(=O)NCc2ccc(C(=O)NCc3ccco3)cc2)c1 | -4.7% | -33.1% | ? | -7.8% | 44.7µM* | 0.0%
Cc1cc2[nH]cnc2c([N+](=O)[O-])c1C | 41.3% | -1.4% | 6.0% | -5.0% | -3.6% | -2.7%
O=C1C(=O)N(c2ccccn2)C(c2ccc(Br)cc2)/C1=C(/O)c1ccc(Br)cc1 (stereo unspecified) | -7.0% | -40.2% | 15.0% | -33.6% | 44.7µM* | 9.8%
Cc1ccc(C)n1-c1ccc(C(=O)NN=C2CCCC2)cc1 | 22.1% | -22.2% | 18.0% | -31.9% | 16.5% | 2.6%
CCOc1ccc(N(CC(=O)N/N=C/c2ccc(OC(C)C)cc2)S(C)(=O)=O)cc1 | 0.7% | ? | -2.9% | 56.2µM* | ? | 2.7%
CC(C)(C)OC(=O)NCCCCCNC(=O)c1[nH]cnc1C(=O)Nc1cccc(Cl)c1 | 33.9% | -20.4% | . | 12.0% | -2.0%[0.501 µM] | 0.6%
Cc1ccc(CS(=O)(=O)Cc2ccc(C(=O)NCCCN3CC(C)CC(C)C3)o2)cc1 (stereo unspecified) | 16.3% | -13.1% | 1.6% | -3.3% | -7.1%[59 µM] | 0.3%
C/C=C\C=C/C(=O)Nc1cccc(C2=NOC3(C2)C[C@H](C(N)=O)N(C(=O)CC)C3)c1 (stereo partly specified) | -38.7% | ? | 12.6µM* | -0.4% | ? | -7.1%
O=C(c1ccccc1F)N1CCN(Cc2ccc3c(c2)OCO3)CC1 | 39.8µM* | 0.891µM* | -15.0% | 44.7µM* | -5.2%[0.501 µM] | .
Cc1ccccc1NC(=O)C1CC(=O)n2ncnc2N1 (stereo unspecified) | 67.0% | 7.4% | -19.3% | -17.9% | 44.7µM* | 3.1%

High-throughput results as filed in PubChem.
